Sampled rows, rich in hits. Any-hit rate of the full collection: about 11%.
NPR1 antag: antagonists of human natriuretic peptide receptor Npr1; P16066; HEK293 hNpr1 GloSensor cGMP, ANP-stimulated luminescence; Potency, µM (series often up to 46.3 µM), inactives show at the highest dose activity change, negative = inhibition, hits mostly inhibitors; actives 1.6% (n = 76,000); AID 1347048; calls by dose curve; also: % is scaled to controls: 0 for no effect and ±100 for the full control effect; nearly all actives have a fitted effect of over 60% in size
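Compound pre-incubated 30 min at room temperature on GloSensor-loaded HEK293 cells stably carrying hNpr1 and the pGS-40F cGMP biosensor. Stimulation uses hNppA at 0.1 nM final; luminescence is taken at baseline and 20 min post-agonist.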
HEK cytotox: cytotoxic compounds in HEK 293 cells. actives 6.6% (n = 94,000). HEK 293 viability, ATP luminescence (CellTiter-Glo), 48-72 h. Potency, µM (highest dose often 115 µM), for the others: top-dose activity change, negative = cytotoxicity, most hits filed as inhibitors; also: % is scaled to controls: 0 for no effect and ±100 for the full control effect; nearly all actives have a fitted effect of over 60% in size
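Pintool-delivered compounds were incubated with HEK 293 cells (250 cells/well) at 37 degree Celsius for 48 or 72 hr. ATP-dependent luminescence (CellTiter-Glo) then reported remaining viable cells.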
NIH3T3 tox: cytotoxic compounds in NIH 3T3 cells; NIH 3T3 viability, CellTiter-Glo ATP luminescence, 48-72 h; Potency, µM (top dose mostly 96.7 µM), for the others: at the highest dose activity change, negative = cytotoxicity, hits mostly inhibitors; actives 4.3% (n = 94,000); AID 1345082; also: % is scaled to controls: 0 for no effect and ±100 for the full control effect; nearly all actives have a fitted effect of over 55% in size
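Cytotoxicity was measured by CellTiter-Glo ATP luminescence after 48 or 72 h compound exposure at 37 °C. Mouse NIH 3T3 fibroblasts were seeded at 400 cells/well and dosed by 23 nL pin transfer.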
FLuc inh-1: Photinus pyralis luciferase inhibition. actives 2.5% (n = 76,000). P08659. Potency, µM (doses to about 115 µM), usual class: inhibitors. purified P. pyralis luciferase, luminescence, biochemical; also: % is scaled to controls: 0 for no effect and ±100 for the full control effect; nearly all actives have a fitted effect of over 65% in size
Target sequence (P08659 whole entry, looked up): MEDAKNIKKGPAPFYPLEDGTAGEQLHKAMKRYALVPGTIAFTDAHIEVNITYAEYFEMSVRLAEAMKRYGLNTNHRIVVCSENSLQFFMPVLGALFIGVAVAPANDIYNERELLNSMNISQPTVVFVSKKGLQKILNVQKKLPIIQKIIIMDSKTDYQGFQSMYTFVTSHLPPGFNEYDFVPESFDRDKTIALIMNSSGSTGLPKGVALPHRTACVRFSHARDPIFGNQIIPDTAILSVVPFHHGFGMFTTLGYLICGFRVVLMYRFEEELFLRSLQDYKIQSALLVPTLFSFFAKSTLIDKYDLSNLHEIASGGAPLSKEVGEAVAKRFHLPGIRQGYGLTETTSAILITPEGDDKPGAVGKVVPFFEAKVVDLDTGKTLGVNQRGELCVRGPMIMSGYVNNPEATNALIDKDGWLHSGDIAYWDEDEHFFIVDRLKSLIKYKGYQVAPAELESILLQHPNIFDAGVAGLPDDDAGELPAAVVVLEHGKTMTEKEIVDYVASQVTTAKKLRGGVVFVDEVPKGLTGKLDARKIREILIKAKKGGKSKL
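Purified 10nM P. pyralis luciferase with 10uM D-luciferin and 10uM ATP in 50mM Tris acetate pH 7.5, 10mM Mg acetate, 0.01% Tween-20, 0.05% BSA. qHTS titration; luminescence read by CCD imager.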
FLuc SDR -ATP: firefly luciferase binding stabilization, ATP absent. Potency, µM (top dose mostly 32.7 µM), without a hit: top-dose activation (signal gain), hits mostly activators. actives 7.8% (n = 1,300). shares compounds with FLuc inh-1. Purified FLuc-C-HiBiT, Nano-Glo HiBiT luminescence, no ATP; also: nearly all actives have a fitted effect of over 55% in size
FLuc SDR ATP: stabilizes firefly luciferase with ATP present. AID 1963319. purified FLuc-C-HiBiT + ATP, HiBiT complementation luminescence. shares compounds with FLuc inh-1. Potency, µM (doses to about 32.7 µM), without a hit: at the highest dose activation (gain of signal), actives largely listed as activators. actives 8.7% (n = 1,300);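 also: signal reports ligand binding via conformational change of the enzyme rather than luciferase catalysis; % of control where 0% means no effect; nearly all actives have a fitted effect of over 55% in size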
FLuc inh-2: blocks firefly luciferase enzymatic activity | shares compounds with FLuc inh-1 | purified FLuc-C-HiBiT enzyme, luciferin luminescence | Potency, µM (doses to about 32.7 µM), for inactives: at the highest dose activity change, negative = inhibition, usual class: inhibitors | actives 42% (n = 1,300) | AID 1963320; also: % is scaled to controls: 0 for no effect and ±100 for the full control effect; nearly all actives have a fitted effect of over 70% in size
* = called active by the depositor; i = inactive; ? = inconclusive; . = no result shown; [ ] = dose if it differs, or a comment. Unless noted, calls follow the shape of the dose curve; as a rule, active = well fitted curve in the direction sought with a large enough effect; inconclusive = small, poorly fitted or top-dose-only effect, or another doubt; inactive = no such curve, though single readings can be large; an effect the other way counts as inactive or inconclusive. Potency is read from the fitted curve at half-maximal effect.

SMILES	NPR1 antag	HEK cytotox	NIH3T3 tox	FLuc inh-1	FLuc SDR -ATP	FLuc SDR ATP	FLuc inh-2
Cc1ccc(S(=O)(=O)Nc2nc3c(s2)C[C@]2(C)CC[C@@H]4[C@H](OC(=O)[C@H]4C)[C@H]2[C@@H]3C)cc1	-2%	-21%	-23%	?	.	.	.
O=C1CCCN1CCCN1C(=O)[C@H]2CN(Cc3ccccc3C(F)(F)F)C[C@H]2C1=O	2%	-22%	-19%	i	.	.	.
COC(=O)CNC(=O)c1cc(-c2cccc(F)c2)nc2c1cnn2C	.	-13%[172 µM]	?	.	.	.	.
COc1ccc(-c2ccccc2C(=O)N2CCC(NC(=O)c3ccccc3)CC2)nn1	.	?	-23%	.	.	.	.
O=C(Nc1ccccc1)C1CCN(C(=O)c2ncn3c2COC(c2ccccc2)C3)CC1 (centres undefined)	?	-30%	i	2µM*	15%	1.6µM*	1.6µM*
CCOc1ccc(C(=O)Nc2onc3c2CCCC3)cc1	.	.	.	.	?	7µM*	2µM*
COCC1(O)CCOC2(CCN(C(=O)C3CCC3)CC2)C1 (centres undefined)	.	i	-18%	.	.	.	.
CCOC(=O)c1ccc(NC(=O)c2nsc3ccccc23)cc1	.	.	.	.	26%	20%	3.5µM*
CCC(=O)N1CCc2c(C(=O)O)cccc21	-5%	-8%	-24%	28µM*	9%	19%	-13%
O=C(NCCc1ccccc1)c1ccc2nc(-c3cccnc3)oc2c1	.	1%	-22%	.	.	.	.
Cc1cc(NC(=O)c2ccccc2F)ccc1-c1nc2ccccc2s1	.	.	.	.	18%	14%	?
COc1ccc(-n2nc3ccc(NC(=O)c4c(OC)cccc4OC)cc3n2)cc1	.	.	.	.	16%	12%	-16%
COc1ccc(C(=O)N[C@H]2C[C@@H](c3nc(-c4cncnc4)no3)N(C)C2)cc1	3%[70.6 µM]	-4%[172 µM]	-12%[138 µM]	?	.	.	.
Oc1ccccc1CN1CCNc2cc(-c3ccccc3)ncc2C1	-29%[70.6 µM]	79µM*	79µM*	2.5µM*	?	14%[49.3 µM]	?
O=C(NCC1CCCCC1)c1ccc2nc(-c3cccnc3)oc2c1	.	-13%[172 µM]	-23%[138 µM]	.	.	.	.
CCc1nc2c(c(-c3ccc(O)cc3)n1)CCN(Cc1ccccn1)CC2	6%	2%	4%	i	.	.	.
Cc1noc(C)c1Cc1ccc(C(=O)N2CCCCCCN(C)C(=O)[C@@H]3CCC[C@@H]32)o1	-1%	?	-16%	i	.	.	.
COc1ccc(C2(C(=O)N3CCCC(CO)CCNC(=O)CC3)CC2)cc1 (centres undefined)	3%	-1%	-3%	i	.	.	.
CC(C)NC(=O)C1CCN(C(=O)c2ncn3c2COC(c2ccccc2)C3)CC1 (centres undefined)	0%	-8%	-12%	3.5µM*	13%	4.4µM*	3.5µM*
COc1ccc(C2(C(=O)N3C[C@@H](Oc4ccccc4)C[C@H]3C(=O)N3CCCC3)CC2)cc1	4%	-22%	-17%	i	.	.	.
O=C1CC2(CCN(CC3CC3)CC2)Oc2ccccc21	35µM*	?	?	7.9µM*	17%[49.3 µM]	?	?
O=C(c1ccccc1F)N1CCc2nc(C3CC3)nc(-c3ccc(Cl)cc3)c2C1	.	-17%	?	.	.	.	.
O=C(OCc1ccccc1)N1CCOCC12CCN(Cc1ccccc1F)CC2	-5%[70.6 µM]	?	?	i	.	.	.
Cc1cc(Cl)ccc1NC(=O)CCn1ccn2nc3c(c2c1=O)CCCC3	0%	?	?	i	.	.	.
Cc1ccc(C2Cn3nnc(C(=O)NC4CCCCCC4)c3CO2)cc1 (centres undefined)	-25%	?	?	i	.	.	.
SMILES	NPR1 antag	HEK cytotox	NIH3T3 tox	FLuc inh-1	FLuc SDR -ATP	FLuc SDR ATP	FLuc inh-2
CCNC(=O)NC[C@H]1Cn2c(-c3cccc(Cl)c3)cnc2CO1	0%[70.6 µM]	-17%[172 µM]	?	i	.	.	.
Oc1cc(-c2nc3ccccc3s2)cc2c1OCCN(Cc1cccn1-c1ccc(Cl)cn1)C2	.	.	.	.	16%	13%	-10%
O=C(NCc1ccncc1)C1CCN(C(=O)c2ncn3c2COC(c2ccccc2)C3)CC1 (centres undefined)	?	-2%	-14%	2.8µM*	20%	0.88µM*	1.8µM*
O=C(Nc1cccc(-c2nc3ccccc3s2)c1)N1CCC(O)C1 (centres undefined)	.	.	.	.	?	?	8.8µM*
CSCc1nc(-c2ccncc2)nn1Cc1ccc2c(c1)OCO2	11µM*	?	?	4.5µM*	10%	19%	-13%
Cc1cn2nc(C(=O)NCCc3ccccc3)cc2c(=O)[nH]1	-21%	-2%	4%	10µM*	?	?	?
COc1cccc(CC(=O)NCCn2ccn3nc(-c4ccc(C)c(C)c4)cc3c2=O)c1	-3%	79µM*	?	13µM*	23%	13%	?
O=C(Nc1nccs1)c1ccc2c(c1)OCCN(c1ccccc1)C2	-18%[70.6 µM]	-26%[172 µM]	?	?	.	.	.
c1ccc(-c2cn3c(n2)CO[C@@H](CNCc2cccs2)C3)cc1	-20%[70.6 µM]	?	-25%[138 µM]	5.6µM*	13%[49.3 µM]	8%[49.3 µM]	?
Cc1cccc(NC(=O)C2CCN(C(=O)c3ncn4c3COC(c3ccccc3)C4)CC2)c1 (centres undefined)	-28%	5%	1%	3.2µM*	15%	2µM*	2.5µM*
COCCCNC(=O)c1cc(-c2cccc(C(F)(F)F)c2)nc2c1cnn2C	.	-4%	-17%	.	.	.	.
O=C(NCc1ccc(C(F)(F)F)cc1F)[C@H]1CCC[C@@H](O)C1	0%	-12%	1%	i	.	.	.
O=C(Nc1cccnc1)c1nc2c(o1)CCN(Cc1ccc(O)cc1)CC2	.	.	.	.	23%[49.3 µM]	16%[49.3 µM]	?
CN(C)C(=O)c1cccc2c1CCN2C(=O)Nc1ccc(F)cc1	-1%	-5%	-19%	13µM*	15%	6.2µM*	3.9µM*
COc1cccc(-c2cc3c(=O)n(CCNC(=O)C4CCN(C(C)=O)CC4)ccn3n2)c1	6%	i	-5%	14µM*	?	?	?
CCC(=O)NCCC1CCN(C(=O)Nc2ccc(C)cc2)CC1	-1%	12%	i	13µM*	?	?	?
CS(=O)(=O)N1CCC(Cc2ccc(C(=O)NCCN3CCOCC3)cc2)CC1	-1%	i	4%	i	.	.	.
O=C(O)c1cccc(-c2noc(-c3ccc(C(F)(F)F)cc3)n2)c1	.	.	.	.	7µM*	0.0062µM*	0.0035µM*
CCOc1ccccc1CN1CCC2(CCN(C(=O)c3ccccc3C)CC2)Oc2ccccc21	-30%	?	?	i	.	.	.

From PubChem BioAssay
